Among the data in PubChem BioAssay (Tox21) are Potency and outcome values, retold here.

Test [1] is described as follows: qHTS assay to identify small molecule antagonists of the sonic hedgehog signaling (Shh) pathway (AID 1259369; calls by dose curve; also: nearly all actives have a fitted effect of over 45% in size; also: potency is read from the fitted curve at half-maximal effect). In a few lines:
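Screening used 3T3Gli1-Luc cells at 2,000 per well, compounds delivered in DMSO, and conditioned medium as agonist stimulus; plates incubated 24hr at 37 C and 5% CO2 before a 30min luciferase step.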
(In general: Quantitative high-throughput screening tests each substance at several concentrations.)

Test [2] addresses Estrogen receptor beta (Homo sapiens) (UniProt Q92731). Description: qHTS assay to identify small molecule agonists of the estrogen receptor beta (ER-beta) signaling pathway (AID 1259377; active = well fitted activation curve with a large enough effect in the signal ratio in the repeat runs, not every such curve was filed as active; the % refers to the signal ratio). The gist of the method:
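Ratiometric beta-lactamase FRET read-out came after 2 h substrate loading at room temperature. It followed 16 h compound treatment at 37C of GripTite HEK293T cells carrying a UAS-bla reporter, plated in 2% charcoal-stripped FBS medium.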

A short description of test [3]: qHTS assay to identify small molecule agonists of the estrogen receptor beta (ER-beta) signaling pathway - cell viability counter screen (AID 1259380). Also: nearly all actives have a fitted effect of over 30% in size. Also: potency is read from the fitted curve at half-maximal effect. The gist of the method: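 Viability of ER-beta-UAS-bla HEK293T cells was determined by CellTiter-Glo luminescence following 16 hr treatment with test compounds at 37C.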
The target in test [4] is Estrogen receptor (Homo sapiens) (UniProt P03372). Briefly: qHTS assay to identify small molecule agonists of the estrogen receptor alpha (ER-alpha) signaling pathway in the presence of an antagonist (AID 1259383; calls by dose curve; also: top concentration of the series differs between compounds; nearly all actives have a fitted effect of over 15% in size). In a few lines:
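In VM7Luc4E2 cells, 4,000 per well, compounds at 15 concentrations were co-incubated 22hr at 37C with 10.0nM final ICI-182,780. Luminescence from the stably transfected 4×ERE-luciferase reporter was recorded 30min after ONE-Glo addition.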

Test [5] in a line: qHTS assay to identify small molecule agonists or antagonists of the thyroid stimulating hormone receptor (TSHR) signaling pathway - wild type cell line counter screen (AID 1259384; calls by dose curve). In a few lines:
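Wild-type Hek293 cells, 800/well, 18 h at 37C, then compound with Ro20-1724 for 30 min RT. cAMP by HTRF (cAMP-d2/anti-cAMP cryptate), 1 h RT, fluorescence read. 15 concentrations, triplicates.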

In test [6] the target is Thyrotropin receptor (Homo sapiens) (UniProt P16473). Description: qHTS assay to identify small molecule antagonists of the thyroid stimulating hormone receptor (TSHR) signaling pathway (AID 1259385; calls by dose curve; also: nearly all actives have a fitted effect of over 20% in size). The gist of the method: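 TSHR-HEK293 cells (800/well) plated 18 h, then compounds with Ro20-1724 and TSH at 1.5 ng/mL final, 30 min at room temperature. cAMP quantified by HTRF (cAMP-d2/anti-cAMP-cryptate, 1 h); 15 concentrations in triplicate.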

The nature of test [7]: qHTS assay to identify small molecule agonists of the estrogen receptor alpha (ER-alpha) signaling pathway in the presence of an antagonist - cell viability counter screen (AID 1259386).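 Also: series mostly up to about 92 µM; cells exposed to compounds for 22 h at 37 °C before the viability read; nearly all actives have a fitted effect of over 30% in size.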 The gist of the method:
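Fluorescent CellTiter-Fluor viability signal from VM7Luc4E2 cells, with the reagent added during the final hour of a 22hr compound exposure at 37C in the presence of 10.0nM ICI-182,780.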

For test [8], the target named is Progesterone receptor (Homo sapiens) (UniProt P06401). Description: qHTS assay to identify small molecule agonists of the progesterone receptor (PR) signaling pathway (AID 1346784; calls by dose curve; also: nearly all actives have a fitted effect of over 30% in size). In a few lines: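 Agonist qHTS: compounds pinned onto 3,000 PR-UAS-bla HEK 293T cells per well in charcoal-stripped serum medium, 16hr at 37C, then beta-lactamase activity measured by LiveBLAzer FRET fluorescence after 2 hours at room temperature.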

Test [9] shares this target. Briefly: qHTS assay to identify small molecule antagonists of the progesterone receptor (PR) signaling pathway (AID 1346795; active = well fitted inhibition curve with a large enough effect in the signal ratio in the repeat runs, not every such curve was filed as active; the % refers to the signal ratio; also: potency is read from the fitted curve at half-maximal effect). In a few lines: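 Antagonist mode with agonist R5020 at 1 nM final and 16 hr incubation at 37C. Reporter was beta-lactamase driven by UAS in HEK293T (PR-UAS-bla), 2% charcoal-stripped serum; signal from LiveBLAzer FRET substrate, 2 hr at room temperature.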

The nature of test [10]: qHTS assay to identify small molecule antagonists of the progesterone receptor (PR) signaling pathway - cell viability counter screen (AID 1346798). Also: series mostly up to about 92 µM; nearly all actives have a fitted effect of over 50% in size. In a few lines: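 Cytotoxicity read as CellTiter-Glo luminescence (30 min, room temperature) in the same wells as the beta-lactamase readout. HEK293T PR-UAS-bla cells in charcoal-stripped 2% FBS received compound and R5020, then 16 h at 37C, 5% CO2.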

Test [11] can be described thus: qHTS assay to identify small molecule agonists of the progesterone receptor (PR) signaling pathway - cell viability counter screen (AID 1346799; calls by dose curve; also: nearly all actives have a fitted effect of over 45% in size). In a few lines:
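Cytotoxicity measured by CellTiter-Glo luminescence (30 min, RT) in the same wells as the PR beta-lactamase agonist read. Those HEK293T cells had 16 h compound treatment at 37 C in 2% charcoal-stripped FBS medium.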

Test [12] is described as follows: qHTS assay to identify small molecule antagonists of the TGF-beta/Smad signaling pathway - cell viability counter screen (AID 1346824). Also: nearly all actives have a fitted effect of over 50% in size. The gist of the method: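 SBE-bla HEK 293T cells, incubated overnight, then compound plus 0.25 ng/mL TGF-beta1 (stock added) for 5 hr at 37 C. Viability was read in the same wells by CellTiter-Glo luminescence after 30 min at room temperature.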

Test [13] is described as follows: qHTS assay to identify small molecule agonists of the TGF-beta/Smad signaling pathway - cell viability counter screen (AID 1346829). Also: top concentration of the series differs between compounds; nearly all actives have a fitted effect of over 45% in size. The gist of the method: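 HEK 293T SBE-bla line, 5 hr compound exposure at 37 C, multiplexed CellTiter-Glo viability read by luminescence.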
Test [14] in a line: qHTS assay to identify small molecule agonists of the TGF-beta/Smad signaling pathway (AID 1346859; active = well fitted activation curve with a large enough effect in the signal ratio in the repeat runs, not every such curve was filed as active; the % refers to the signal ratio; also: series mostly up to about 77 µM). In a few lines: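 Fluorescence (ex 405 nm; em 460 and 530 nm) was read 2 h after LiveBLAzer FRET substrate at RT. The preceding compound treatment of overnight-plated SBE-bla HEK293T cells lasted 5 h at 37 C.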
Test [15] concerns the target Thyrotropin-releasing hormone receptor (Homo sapiens) (UniProt P34981). Briefly: qHTS assay to identify small molecule antagonists of the thyrotropin-releasing hormone receptor (TRHR) signaling pathway (AID 1346877; active = well fitted inhibition curve with a large enough effect in the repeat runs, not every such curve was filed as active; also: series mostly up to about 51 µM). The gist of the method:
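In this cell-based calcium flux format, HEK293 cells expressing TRHR received test compound for 5 min before the agonist TRH (1 nM final). Dye loading lasted 2 h at 37 °C.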

Test [16] has the same target. Briefly: qHTS assay to identify small molecule agonists of the thyrotropin-releasing hormone receptor (TRHR) signaling pathway (AID 1346891; calls by dose curve; also: series mostly up to about 58 µM). In a few lines: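 Agonist-mode intracellular calcium readout: kinetic fluorescence over 3 min at 1 s intervals after compound addition to TRHR-HEK293 cells (18 h seeded, 2 h dye-loaded at 37 C). Fifteen concentrations, triplicates.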

Test [17] addresses Estrogen receptor beta (Homo sapiens) (UniProt Q92731). Briefly: qHTS assay to identify small molecule antagonists of the estrogen receptor beta (ER-beta) signaling pathway (AID 1259378; active = well fitted inhibition curve with a large enough effect in the signal ratio in the repeat runs, not every such curve was filed as active; the % refers to the signal ratio; also: potency is read from the fitted curve at half-maximal effect). The gist of the method: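 ER-beta-UAS-bla HEK293T cells in 2% charcoal-stripped FBS medium treated with compound plus 1nM final 17-beta-estradiol for 16 hr at 37C. Beta-lactamase reporter read by FRET substrate fluorescence after 2 hours at room temperature.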

In test [18] the target is Androgen receptor (Homo sapiens) (UniProt P10275). Briefly: qHTS assay to identify small molecule agonists of the androgen receptor (AR) signaling pathway in the presence of an antagonist (AID 1259381; calls by dose curve; also: nearly all actives have a fitted effect of over 15% in size). The gist of the method: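 Here, 15-concentration compound series were pin-transferred onto MDA-kb2 MMTV-luciferase cells already dosed with nilutamide (3.0uM final). After 16hr at 37C, ONE-Glo was added and luminescence read 30min later at room temperature.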

Test [19] is described as follows: qHTS assay to identify small molecule agonists of the androgen receptor (AR) signaling pathway in the presence of an antagonist - cell viability counter screen (AID 1259379).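 Also: MDA-kb2 human breast cancer cells carrying an MMTV luciferase reporter; series mostly up to about 92 µM; nearly all actives have a fitted effect of over 25% in size.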 The gist of the method: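 In MDA-kb2 cells (human breast carcinoma, MMTV-luciferase), compounds at 15 concentrations plus 3.0uM nilutamide; 16 hr, 37C, 0% CO2; CellTiter-Fluor fluorescence read for viability.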

Test [20] in a line: qHTS assay to identify small molecule antagonists of the estrogen receptor beta (ER-beta) signaling pathway - cell viability counter screen (AID 1259382). Also: series mostly up to about 92 µM; nearly all actives have a fitted effect of over 55% in size. The gist of the method: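 Tox21 10K library tested in qHTS format on ER-beta-bla HEK293T cells stimulated with 1nM E2; 16 hr treatment at 37C. Same-well CellTiter-Glo luminescence served as the cell viability measure.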

Records with an inconclusive call do not appear. Calls of active or inactive are those of the source. Unless noted, calls follow the shape of the dose curve; as a rule, active = well fitted curve in the direction sought with a large enough effect in the repeat runs; inconclusive = weak or mixed curves; inactive = no such curve, though single readings can be large; an effect the other way counts as inactive or inconclusive.

Sequence of Estrogen receptor beta (Homo sapiens) (Q92731 whole entry, looked up): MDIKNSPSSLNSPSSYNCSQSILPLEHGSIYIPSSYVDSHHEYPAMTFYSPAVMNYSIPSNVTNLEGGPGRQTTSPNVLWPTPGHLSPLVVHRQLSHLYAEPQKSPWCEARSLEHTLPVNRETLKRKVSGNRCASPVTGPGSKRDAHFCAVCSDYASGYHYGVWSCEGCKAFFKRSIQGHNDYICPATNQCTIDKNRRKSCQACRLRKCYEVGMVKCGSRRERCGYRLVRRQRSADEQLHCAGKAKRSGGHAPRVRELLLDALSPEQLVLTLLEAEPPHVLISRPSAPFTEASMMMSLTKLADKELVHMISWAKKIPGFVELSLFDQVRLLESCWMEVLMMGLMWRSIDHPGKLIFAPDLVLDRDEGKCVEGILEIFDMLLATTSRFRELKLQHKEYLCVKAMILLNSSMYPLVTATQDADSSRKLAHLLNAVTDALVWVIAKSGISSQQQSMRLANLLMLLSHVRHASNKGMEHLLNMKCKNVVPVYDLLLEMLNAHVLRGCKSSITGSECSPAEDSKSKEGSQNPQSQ
Sequence of Progesterone receptor (Homo sapiens) (P06401 whole entry, looked up): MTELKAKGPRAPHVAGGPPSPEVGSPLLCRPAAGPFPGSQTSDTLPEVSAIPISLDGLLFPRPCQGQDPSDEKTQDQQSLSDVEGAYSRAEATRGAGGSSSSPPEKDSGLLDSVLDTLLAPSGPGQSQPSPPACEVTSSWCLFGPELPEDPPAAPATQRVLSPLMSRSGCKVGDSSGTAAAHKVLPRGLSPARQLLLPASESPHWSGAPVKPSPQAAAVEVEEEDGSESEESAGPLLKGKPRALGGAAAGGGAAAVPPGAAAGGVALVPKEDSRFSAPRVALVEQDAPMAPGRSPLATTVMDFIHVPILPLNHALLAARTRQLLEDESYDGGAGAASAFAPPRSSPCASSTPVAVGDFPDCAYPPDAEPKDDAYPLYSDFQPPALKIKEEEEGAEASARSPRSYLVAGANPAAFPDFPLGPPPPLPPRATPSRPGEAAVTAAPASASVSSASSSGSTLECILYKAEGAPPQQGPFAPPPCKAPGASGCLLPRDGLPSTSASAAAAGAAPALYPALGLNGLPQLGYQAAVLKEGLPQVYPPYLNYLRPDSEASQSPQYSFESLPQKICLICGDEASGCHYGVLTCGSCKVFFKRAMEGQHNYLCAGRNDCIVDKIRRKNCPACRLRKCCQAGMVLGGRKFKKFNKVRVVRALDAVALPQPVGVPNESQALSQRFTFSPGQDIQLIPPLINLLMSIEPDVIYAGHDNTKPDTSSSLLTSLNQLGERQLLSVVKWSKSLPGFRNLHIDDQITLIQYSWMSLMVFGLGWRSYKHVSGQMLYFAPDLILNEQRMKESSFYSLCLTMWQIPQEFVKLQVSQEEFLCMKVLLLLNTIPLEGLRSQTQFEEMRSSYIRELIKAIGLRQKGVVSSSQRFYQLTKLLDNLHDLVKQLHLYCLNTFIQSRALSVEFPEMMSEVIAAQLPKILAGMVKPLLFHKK
Sequence of Thyrotropin-releasing hormone receptor (Homo sapiens) (P34981 whole entry, looked up): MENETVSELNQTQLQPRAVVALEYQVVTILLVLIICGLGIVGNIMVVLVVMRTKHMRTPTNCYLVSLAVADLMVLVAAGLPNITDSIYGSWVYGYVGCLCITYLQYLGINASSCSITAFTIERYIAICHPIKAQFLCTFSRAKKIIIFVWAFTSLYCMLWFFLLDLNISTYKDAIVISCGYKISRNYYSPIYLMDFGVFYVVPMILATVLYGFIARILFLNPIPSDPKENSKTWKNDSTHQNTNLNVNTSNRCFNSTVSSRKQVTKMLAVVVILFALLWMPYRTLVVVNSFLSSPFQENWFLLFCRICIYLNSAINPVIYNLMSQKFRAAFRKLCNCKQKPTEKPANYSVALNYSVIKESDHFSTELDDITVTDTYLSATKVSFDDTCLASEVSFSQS
Sequence of Estrogen receptor (Homo sapiens) (P03372 whole entry, looked up): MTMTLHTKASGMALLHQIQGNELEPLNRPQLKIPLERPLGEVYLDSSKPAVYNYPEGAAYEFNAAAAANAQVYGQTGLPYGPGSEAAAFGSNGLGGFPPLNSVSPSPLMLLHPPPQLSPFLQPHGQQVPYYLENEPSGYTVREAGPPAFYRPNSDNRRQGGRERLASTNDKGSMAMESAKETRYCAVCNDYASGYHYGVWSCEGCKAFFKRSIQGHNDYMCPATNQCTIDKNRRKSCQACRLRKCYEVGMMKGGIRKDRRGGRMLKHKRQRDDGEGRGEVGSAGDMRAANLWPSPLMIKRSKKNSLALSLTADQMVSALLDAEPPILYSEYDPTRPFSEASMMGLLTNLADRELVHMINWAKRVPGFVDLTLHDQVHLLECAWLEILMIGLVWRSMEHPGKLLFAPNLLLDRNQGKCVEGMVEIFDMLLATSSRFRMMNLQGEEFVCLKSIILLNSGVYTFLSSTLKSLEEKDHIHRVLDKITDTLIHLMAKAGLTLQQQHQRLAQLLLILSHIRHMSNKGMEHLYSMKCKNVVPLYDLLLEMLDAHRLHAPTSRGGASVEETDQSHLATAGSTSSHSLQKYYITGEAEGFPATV
Sequence of Androgen receptor (Homo sapiens) (P10275 whole entry, looked up): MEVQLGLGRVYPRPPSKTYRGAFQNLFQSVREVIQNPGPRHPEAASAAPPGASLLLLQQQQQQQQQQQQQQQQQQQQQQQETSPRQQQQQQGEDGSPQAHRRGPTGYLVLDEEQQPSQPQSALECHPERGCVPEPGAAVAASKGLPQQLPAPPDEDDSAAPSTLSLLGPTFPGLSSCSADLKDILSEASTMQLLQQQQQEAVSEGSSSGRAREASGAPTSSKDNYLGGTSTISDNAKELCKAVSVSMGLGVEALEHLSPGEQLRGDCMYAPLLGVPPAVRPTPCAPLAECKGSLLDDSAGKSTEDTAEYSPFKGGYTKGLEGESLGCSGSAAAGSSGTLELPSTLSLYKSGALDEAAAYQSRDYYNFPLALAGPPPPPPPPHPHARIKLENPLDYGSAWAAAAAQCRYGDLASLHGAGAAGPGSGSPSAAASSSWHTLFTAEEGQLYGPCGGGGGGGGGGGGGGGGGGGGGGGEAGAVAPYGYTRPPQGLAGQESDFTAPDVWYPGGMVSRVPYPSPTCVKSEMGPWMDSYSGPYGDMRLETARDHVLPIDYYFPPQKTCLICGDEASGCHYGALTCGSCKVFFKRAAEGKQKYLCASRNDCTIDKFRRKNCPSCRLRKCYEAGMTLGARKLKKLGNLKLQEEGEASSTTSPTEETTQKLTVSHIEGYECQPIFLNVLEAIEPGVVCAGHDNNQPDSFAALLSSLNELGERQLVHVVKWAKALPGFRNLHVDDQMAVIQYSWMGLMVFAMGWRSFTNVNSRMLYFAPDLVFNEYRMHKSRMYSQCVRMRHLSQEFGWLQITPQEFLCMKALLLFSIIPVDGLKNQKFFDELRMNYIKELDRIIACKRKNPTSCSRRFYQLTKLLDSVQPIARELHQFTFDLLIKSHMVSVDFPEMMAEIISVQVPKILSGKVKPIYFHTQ
Sequence of Thyrotropin receptor (Homo sapiens) (P16473 whole entry, looked up): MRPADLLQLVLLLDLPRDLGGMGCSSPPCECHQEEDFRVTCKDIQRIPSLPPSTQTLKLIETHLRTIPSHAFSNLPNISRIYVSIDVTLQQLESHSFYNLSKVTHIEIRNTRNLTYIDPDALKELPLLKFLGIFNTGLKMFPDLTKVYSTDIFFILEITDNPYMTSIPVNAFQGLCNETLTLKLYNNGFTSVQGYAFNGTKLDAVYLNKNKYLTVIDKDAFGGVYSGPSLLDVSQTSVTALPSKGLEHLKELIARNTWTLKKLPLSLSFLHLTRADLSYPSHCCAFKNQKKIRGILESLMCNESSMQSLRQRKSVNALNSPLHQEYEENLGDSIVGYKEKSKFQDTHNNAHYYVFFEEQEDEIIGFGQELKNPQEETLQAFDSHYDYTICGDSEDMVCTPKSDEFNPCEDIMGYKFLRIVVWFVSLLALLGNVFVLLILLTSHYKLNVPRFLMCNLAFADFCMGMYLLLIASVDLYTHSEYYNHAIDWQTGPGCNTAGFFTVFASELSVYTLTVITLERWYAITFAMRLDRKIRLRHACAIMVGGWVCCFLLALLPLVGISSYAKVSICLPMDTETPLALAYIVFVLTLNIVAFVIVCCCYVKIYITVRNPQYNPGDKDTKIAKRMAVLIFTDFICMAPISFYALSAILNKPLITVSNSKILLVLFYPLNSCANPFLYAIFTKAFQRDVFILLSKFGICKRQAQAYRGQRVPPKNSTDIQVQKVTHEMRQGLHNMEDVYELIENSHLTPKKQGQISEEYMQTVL

`CCCCN(CCCC)C(=S)SSC(=S)N(CCCC)CCCC`: the Potency in test [1] was 1.91 µM (active). For the same compound, the Potency result in [2], in test [3], in test [4], in test [6], in test [7] and in [8] was “inactive” each time. The Potency result in test [9], in test [10], in [11] and in [16] was “inactive” in each case. Also, the outcome in test [5], in [12], in test [13], in test [14] and in [15] was inactive.

In the case of `COc1cc2ncnc(Nc3ccc(F)c(Cl)c3)c2cc1OCCCN1CCOCC1`, the Potency in [1] is 15 µM (active); in test [17], 7.5 µM (active); in test [3], 6.68 µM (active); in test [9], 21.1 µM (active). The Potency entry in test [18], in test [4] and in test [16] was “inactive” each time. Moreover, the result in [5], in [12], in test [13], in test [14] and in test [15] was inactive.

On to `O=C(/C=C/c1ccccc1)OCCCc1ccccc1`, for which the Potency entry in test [1], in test [17], in test [19], in test [3], in [20] and in test [4] was “inactive” each time. The Potency result in [7], in test [8], in test [9] and in test [11] was “inactive” in each case. Besides, the call in test [12], in test [13] and in [14] was inactive.

`CCOC(=O)C(C)Oc1ccc(Oc2nc3ccc(Cl)cc3o2)cc1` (configuration not stated): the Potency result in [1], in test [2], in test [19], in test [18], in test [20] and in test [7] was “inactive” in each case. Besides, the Potency result in [8], in test [10], in test [11] and in test [16] was “inactive” throughout. Moreover, the result in test [12], in test [13], in [14] and in [15] was inactive.

Turning to `Cc1ccc(Nc2nccc(N(C)c3ccc4c(C)n(C)nc4c3)n2)cc1S(N)(=O)=O`, in test [1], the Potency is 1.88 µM (active). Also, the Potency entry in test [2], in [19], in test [18], in [20], in [4] and in test [8] was “inactive” in each case. Moreover, the Potency result in test [16] was “inactive”. For the same compound, the call in [12], in test [13], in test [14] and in test [15] was inactive.

Regarding `CCC(C(=O)OCCOCCN(CC)CC)c1ccccc1` (configuration not stated), the Potency result in [1], in test [2], in test [19], in test [3], in test [20] and in test [4] was “inactive” throughout. Further, the Potency entry in [7], in test [8], in [10], in test [11] and in test [16] was “inactive” in each case. The compound was called inactive in test [12], in test [13], in [14] and in test [15].

On to `CO/N=C1\CN(c2nc3c(cc2F)c(=O)c(C(=O)O)cn3C2CC2)CC1CN` (configuration not stated), for which the Potency result in test [1], in test [2], in test [19], in test [20], in test [4] and in test [10] was “inactive” in each case. The Potency result in test [11] is “inactive”. In addition, the call in test [5], in [12], in [13] and in test [14] was inactive.

On to `Cc1cc(C(=C2C=CC(=Nc3ccc(S(=O)(=O)O)cc3S(=O)(=O)O)C=C2)c2ccc(Nc3ccc(S(=O)(=O)O)cc3)cc2)ccc1N`, for which the Potency result in [1], in test [17], in [19], in test [20], in [4] and in [8] was “inactive” in each case. Further, the Potency entry in test [9], in test [10], in test [11] and in test [16] was “inactive” throughout. The compound was called inactive in test [12], in test [13], in test [14] and in test [15].

On to `CCCCCCCCCCCC[N+](C)(C)CCCS(=O)(=O)[O-]`, for which the Potency result in test [1], in [2], in [19], in test [20], in test [4] and in test [6] was “inactive” in each case. Besides, the Potency result in test [7], in [8], in test [9] and in [10] was “inactive” each time. Also, the call in test [5], in test [12], in test [13], in test [14] and in test [15] was inactive.
